Results taken from PubChem BioAssay (NCATS).
Results filed as inconclusive are left out. Active and inactive are the calls of the source. Unless noted, calls follow the shape of the dose curve; as a rule, active = well fitted curve in the direction sought with a large enough effect; inconclusive = small, poorly fitted or top-dose-only effect, or another doubt; inactive = no such curve, though single readings can be large; an effect the other way counts as inactive or inconclusive.

Legend:
[1] = biological target: Lysosomal acid glucosylceramidase (Homo sapiens) (UniProt P04062); test: Glucocerebrosidase-p2 (AID 348; in the data active = potency below about 10 µM; also: potency is read from the fitted curve at half-maximal effect); conditions: purified GBA, blue fluorogenic substrate, 40 min
Sequence of Lysosomal acid glucosylceramidase (Homo sapiens) (P04062 whole entry, looked up): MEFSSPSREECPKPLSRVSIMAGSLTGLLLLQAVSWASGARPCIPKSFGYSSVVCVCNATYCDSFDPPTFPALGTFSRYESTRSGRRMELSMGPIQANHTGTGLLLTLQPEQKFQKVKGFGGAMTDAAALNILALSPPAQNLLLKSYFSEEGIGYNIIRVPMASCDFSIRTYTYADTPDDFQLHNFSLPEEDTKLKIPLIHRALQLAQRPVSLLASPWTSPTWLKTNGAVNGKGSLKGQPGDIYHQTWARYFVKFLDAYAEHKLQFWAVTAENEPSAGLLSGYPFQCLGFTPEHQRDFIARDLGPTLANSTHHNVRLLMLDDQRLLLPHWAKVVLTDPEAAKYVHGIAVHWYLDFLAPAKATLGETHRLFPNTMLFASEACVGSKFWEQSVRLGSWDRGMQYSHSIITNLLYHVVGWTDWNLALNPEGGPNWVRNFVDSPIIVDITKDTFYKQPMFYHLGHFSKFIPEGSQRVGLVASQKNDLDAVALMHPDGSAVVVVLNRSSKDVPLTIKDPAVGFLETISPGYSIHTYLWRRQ
Procedure, shortened: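 Normal human glucocerebrosidase (0.2 nM) with blue fluorogenic substrate (80 uM final) in citrate/phosphate pH 5.9 with 10mM sodium taurocholate, 0.01% tween-20; 40 min RT, NaOH/glycine stop; fluorescence Ex 365/Em 440; AC50 from a titration from 0.6 nM upwards.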

[2] = AP1 Signaling Pathway (AID 357; active = well fitted curve in either direction with a large enough effect, not every such curve was filed as active;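 also: ME-180 reporter cells stimulated with EGF at its EC50 level; % is scaled to controls: 0 for no effect and ±100 for the full control effect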); conditions: ME-180 AP-1-bla reporter, EGF-induced, beta-lactamase ratio, 5 h; at 7.69 µM (top of the series) unless noted
Procedure, shortened: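 Titration-series screen for positive or negative modulators of EC50 EGF-induced signaling in ME-180 cells carrying an AP-1-driven beta-lactamase reporter. After 5 hours at 37 degrees Celsius, CCF4 460nm/530nm emission ratio gave %Activity; AC50 values derived.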

[3] = biological target: Cytochrome P450 1A2 (Homo sapiens) (UniProt P05177); test: p450-cyp1a2 (AID 410; calls by dose curve;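 also: -100% = full effect of reference inhibitor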); conditions: recombinant CYP1A2, luciferin-ME demethylation, luminescence; series mostly up to 11.4 µM
Sequence of Cytochrome P450 1A2 (Homo sapiens) (P05177 whole entry, looked up): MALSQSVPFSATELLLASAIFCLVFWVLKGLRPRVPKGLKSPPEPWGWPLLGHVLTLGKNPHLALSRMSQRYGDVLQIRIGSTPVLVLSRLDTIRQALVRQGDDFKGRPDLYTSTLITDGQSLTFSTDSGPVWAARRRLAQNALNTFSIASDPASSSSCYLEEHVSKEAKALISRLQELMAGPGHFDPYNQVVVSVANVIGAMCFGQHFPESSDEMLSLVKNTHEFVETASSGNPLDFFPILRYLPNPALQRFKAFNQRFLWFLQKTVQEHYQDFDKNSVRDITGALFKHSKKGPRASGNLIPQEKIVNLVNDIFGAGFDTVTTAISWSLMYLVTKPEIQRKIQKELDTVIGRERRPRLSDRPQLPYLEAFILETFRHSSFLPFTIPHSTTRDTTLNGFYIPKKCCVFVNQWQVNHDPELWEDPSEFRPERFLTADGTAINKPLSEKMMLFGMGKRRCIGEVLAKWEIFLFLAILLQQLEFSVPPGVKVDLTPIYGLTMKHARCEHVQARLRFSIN
Procedure, shortened: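 Luminescent demethylation readout: Luciferin-ME (100uM, equal to Km) turned over by 20nM CYP1A2 for 60 min at room temperature after NADPH regeneration addition, following 10 min compound preincubation. Normalization used 57 uM furafylline as full inhibition.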

[4] = NFAT Signaling Pathway (AID 444; active = well fitted curve in either direction with a large enough effect, not every such curve was filed as active;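 also: carbachol stimulus at about its EC50 of 1 µM final; % is scaled to controls: 0 for no effect and ±100 for the full control effect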); conditions: Jurkat NFAT-bla M1, carbachol, beta-lactamase ratio, 5 h; at 7.69 µM (top of the series) unless noted
Procedure, shortened: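 Read-out: CCF4 FRET ratio (460 nm/530 nm) after 1 h RT dye loading, used for %activity and AC50 from titration series. Cells: Jurkat NFAT-β-lactamase/M1 line, treated with compound plus 1 uM carbachol for 5 h, 37 °C.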

[5] = Stat Signaling Pathway (AID 446; active = well fitted curve in either direction with a large enough effect, not every such curve was filed as active;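 also: ME-180 cervical cancer cells given 40 pM IL-6 alongside compound; SIE-controlled beta-lactamase reporter measured as 460/530 nm FRET emission ratio; % is scaled to controls: 0 for no effect and ±100 for the full control effect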); conditions: ME-180 (cervical carcinoma) SIE beta-lactamase reporter, IL-6 stimulated, 5 h; at 7.69 µM (top of the series) unless noted
Procedure, shortened: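 FRET read-out (405 nm excitation, 460/530 nm emission) of a beta-lactamase reporter under a STAT-inducible element in ME-180 cervical carcinoma cells. Cells with compound receive 40 pM IL-6 for 5 h. Values are normalised to AC90 stimulation and AC90 JAK-inhibitor controls.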

[6] = biological target: Glucocorticoid receptor (Homo sapiens) (UniProt P04150); test: GR-GFP Redistribution (AID 450;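 active = compounds whose dose series gives a full or clear partial fitted curve of increased nuclear translocation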; also: potency is read from the fitted curve at half-maximal effect); conditions: U2OS GR-GFP nuclear translocation, laser cytometry, 2 h
Sequence of Glucocorticoid receptor (Homo sapiens) (P04150 whole entry, looked up, the tested form may be a part): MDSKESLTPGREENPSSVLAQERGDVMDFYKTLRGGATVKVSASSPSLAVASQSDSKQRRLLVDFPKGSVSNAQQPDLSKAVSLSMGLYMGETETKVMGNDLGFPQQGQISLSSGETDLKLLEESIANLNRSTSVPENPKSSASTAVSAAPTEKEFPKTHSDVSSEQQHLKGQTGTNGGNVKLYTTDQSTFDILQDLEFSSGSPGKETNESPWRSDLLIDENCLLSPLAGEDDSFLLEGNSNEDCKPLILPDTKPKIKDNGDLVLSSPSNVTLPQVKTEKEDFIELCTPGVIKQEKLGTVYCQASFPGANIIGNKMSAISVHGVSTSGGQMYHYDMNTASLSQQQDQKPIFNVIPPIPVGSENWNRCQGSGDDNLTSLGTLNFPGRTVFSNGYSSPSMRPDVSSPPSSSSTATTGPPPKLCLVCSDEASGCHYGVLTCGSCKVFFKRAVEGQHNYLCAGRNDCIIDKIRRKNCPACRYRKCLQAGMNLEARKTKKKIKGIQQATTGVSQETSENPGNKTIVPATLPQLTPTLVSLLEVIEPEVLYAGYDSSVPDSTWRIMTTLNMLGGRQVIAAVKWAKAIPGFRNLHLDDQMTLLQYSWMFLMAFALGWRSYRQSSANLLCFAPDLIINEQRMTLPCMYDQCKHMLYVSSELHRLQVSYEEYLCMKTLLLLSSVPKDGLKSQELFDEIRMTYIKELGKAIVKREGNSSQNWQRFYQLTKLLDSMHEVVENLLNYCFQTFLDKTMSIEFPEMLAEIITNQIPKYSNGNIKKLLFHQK

[7] = biological target: Glucocorticoid receptor (Homo sapiens) (UniProt P04150); test: GR-EFC Redistribution (AID 451; calls by dose curve; also: potency is read from the fitted curve at half-maximal effect); conditions: CHO-K1 GR-EFC translocation, beta-gal luminescence, 2 h
Procedure, shortened: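 Translocation of GR-ED fusion to nuclear EA restores b-gal, read by luminescence after 1 h room-temperature detection. Engineered CHO-K1 biosensor cells, 1,000/well, exposed 2 h at 37 C to titrations up to 46 uM final.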

[8] = biological target: Mitogen-activated protein kinase 10 (Mus musculus) (UniProt Q61831); test: JNK3 AlphaScreen Assay (AID 530; active = well fitted curve in either direction with a large enough effect, not every such curve was filed as active;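 also: kinase came from lysate of stimulated human HepG2 cells; signal reports phosphorylation of biotinylated GST-cJun 1-79 at Ser73 with 10 µM ATP; % is scaled to controls: 0 for no effect and ±100 for the full control effect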); conditions: JNK3 lysate, c-Jun phosphorylation; series mostly up to 57.1 µM
Procedure, shortened: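 qHTS titrations with 15 min compound pre-incubation before adding ATP (10 uM final). Read-out: AlphaScreen of Ser73-phosphorylated biotin-GST-cJun using HepG2 lysate JNK3 activated by IL-1β and TNFα.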

[9] = biological target: 3',5'-cyclic-AMP phosphodiesterase 4B (Homo sapiens) (UniProt Q07343); test: qHTS Assay for Inhibitors of PDE-IV (AID 607; active = well fitted activation curve with a large enough effect in the main read-out, with a control signal flat, not every such curve was filed as active; also: % of control where 0% means no effect); conditions: HEK293 ACTOne CNG channel cells, membrane potential fluorescence; series mostly up to 22.9 µM
Sequence of 3',5'-cyclic-AMP phosphodiesterase 4B (Homo sapiens) (Q07343 whole entry, looked up): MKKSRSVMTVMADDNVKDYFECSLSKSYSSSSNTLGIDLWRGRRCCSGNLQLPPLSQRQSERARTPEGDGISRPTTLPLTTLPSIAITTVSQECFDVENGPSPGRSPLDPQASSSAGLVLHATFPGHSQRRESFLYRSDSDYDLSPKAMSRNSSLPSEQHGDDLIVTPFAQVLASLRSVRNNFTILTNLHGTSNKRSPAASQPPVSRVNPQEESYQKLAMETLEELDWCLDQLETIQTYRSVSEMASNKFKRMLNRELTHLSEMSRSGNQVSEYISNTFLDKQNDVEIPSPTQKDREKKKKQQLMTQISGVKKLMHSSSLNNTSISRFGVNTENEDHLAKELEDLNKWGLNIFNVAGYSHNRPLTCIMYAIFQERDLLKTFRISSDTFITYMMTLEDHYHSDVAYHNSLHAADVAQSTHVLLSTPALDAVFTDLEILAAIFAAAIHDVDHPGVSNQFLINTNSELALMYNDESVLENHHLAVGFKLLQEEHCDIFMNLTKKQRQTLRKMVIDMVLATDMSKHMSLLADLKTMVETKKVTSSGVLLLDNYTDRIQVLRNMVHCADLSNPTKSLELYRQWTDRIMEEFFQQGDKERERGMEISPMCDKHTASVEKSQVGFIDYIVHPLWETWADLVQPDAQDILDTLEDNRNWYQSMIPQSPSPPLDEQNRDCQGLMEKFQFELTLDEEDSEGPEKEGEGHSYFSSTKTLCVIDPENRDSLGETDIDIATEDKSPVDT
Procedure, shortened: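 Cell-based read-out of cAMP via a modified cyclic nucleotide-gated channel and membrane potential dye (535/590 nm) in HEK293 cells expressing PDE4 endogenously. Compounds tested up to 22.9 uM final; 100 uM RO 20-1724 reference.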

[10] = biological target: Cytochrome P450 2C19 (Homo sapiens) (UniProt P33261); test: qHTS Assay for Inhibitors and Substrates of Cytochrome P450 2C19 (AID 899); conditions: recombinant CYP2C19, luciferin-H EGE luminescence; series mostly up to 11.4 µM; also: % is scaled to controls: 0 for no effect and ±100 for the full control effect; nearly all actives have a fitted effect of over 60% in size
Sequence of Cytochrome P450 2C19 (Homo sapiens) (P33261 whole entry, looked up): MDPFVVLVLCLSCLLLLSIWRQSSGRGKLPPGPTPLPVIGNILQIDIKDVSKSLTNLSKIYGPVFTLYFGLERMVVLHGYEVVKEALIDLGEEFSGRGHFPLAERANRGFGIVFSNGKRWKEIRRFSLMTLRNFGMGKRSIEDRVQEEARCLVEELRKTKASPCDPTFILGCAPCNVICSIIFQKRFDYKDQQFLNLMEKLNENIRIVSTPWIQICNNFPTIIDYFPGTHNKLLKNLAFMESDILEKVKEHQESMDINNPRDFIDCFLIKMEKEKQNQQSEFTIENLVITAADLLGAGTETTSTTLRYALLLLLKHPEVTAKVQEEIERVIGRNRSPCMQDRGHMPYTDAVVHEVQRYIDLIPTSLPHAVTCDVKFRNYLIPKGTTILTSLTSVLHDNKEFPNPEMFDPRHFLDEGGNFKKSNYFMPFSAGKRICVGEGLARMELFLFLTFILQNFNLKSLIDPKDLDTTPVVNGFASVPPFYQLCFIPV
Procedure, shortened: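 Luminescence readout of luciferin formed from 10uM Luciferin-H EGE (KM level) by 5 nM CYP2C19 in 50mM KPO4. 60 min NADPH-driven reaction at 37C after 10 min compound preincubation; data scaled to 57uM ketoconazole inhibition.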

[11] = biological target: ATP-dependent 6-phosphofructokinase (Trypanosoma brucei brucei) (UniProt O15648); test: qHTS Assay to Find Inhibitors of T. brucei phosphofructokinase: hit validation (AID 492961); conditions: T. brucei PFK, ADP-Glo luminescence; series mostly up to 51.4 µM
Sequence of ATP-dependent 6-phosphofructokinase (Trypanosoma brucei brucei) (O15648 whole entry, looked up): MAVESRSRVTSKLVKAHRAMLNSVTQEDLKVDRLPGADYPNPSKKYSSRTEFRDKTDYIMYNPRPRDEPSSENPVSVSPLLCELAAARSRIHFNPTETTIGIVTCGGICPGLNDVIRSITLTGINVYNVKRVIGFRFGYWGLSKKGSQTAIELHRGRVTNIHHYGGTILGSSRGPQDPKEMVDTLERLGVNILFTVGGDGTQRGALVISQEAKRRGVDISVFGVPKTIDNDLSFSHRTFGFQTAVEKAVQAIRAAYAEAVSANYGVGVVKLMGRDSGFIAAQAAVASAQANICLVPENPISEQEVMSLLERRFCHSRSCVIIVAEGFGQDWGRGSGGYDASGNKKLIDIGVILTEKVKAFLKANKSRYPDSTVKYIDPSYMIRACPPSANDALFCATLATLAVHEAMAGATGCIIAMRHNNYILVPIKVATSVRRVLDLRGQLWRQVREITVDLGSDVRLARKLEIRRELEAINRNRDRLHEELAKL
Procedure, shortened: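 ADP-Glo luminescence read-out of ADP formed by 1.25 nM PFK from 0.1 mM ATP and 0.5 mM F6P (TEA pH 8.0, 45 min, RT). Compounds titrated; activity normalized to no-enzyme and full-enzyme controls.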

[12] = biological target: Ubiquitin carboxyl-terminal hydrolase 1 (Homo sapiens) (UniProt O94782); test: Inhibitors of USP1/UAF1: Pilot qHTS (AID 504865); conditions: purified USP1/UAF1, Ub-rhodamine cleavage fluorescence; series mostly up to 114 µM;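 also: rhodamine fluorescence freed from ubiquitin-rhodamine substrate followed over time; top concentration of the series differs between compounds; % is scaled to controls: 0 for no effect and ±100 for the full control effect; nearly all actives have a fitted effect of over 35% in size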
Sequence of Ubiquitin carboxyl-terminal hydrolase 1 (Homo sapiens) (O94782 whole entry, looked up): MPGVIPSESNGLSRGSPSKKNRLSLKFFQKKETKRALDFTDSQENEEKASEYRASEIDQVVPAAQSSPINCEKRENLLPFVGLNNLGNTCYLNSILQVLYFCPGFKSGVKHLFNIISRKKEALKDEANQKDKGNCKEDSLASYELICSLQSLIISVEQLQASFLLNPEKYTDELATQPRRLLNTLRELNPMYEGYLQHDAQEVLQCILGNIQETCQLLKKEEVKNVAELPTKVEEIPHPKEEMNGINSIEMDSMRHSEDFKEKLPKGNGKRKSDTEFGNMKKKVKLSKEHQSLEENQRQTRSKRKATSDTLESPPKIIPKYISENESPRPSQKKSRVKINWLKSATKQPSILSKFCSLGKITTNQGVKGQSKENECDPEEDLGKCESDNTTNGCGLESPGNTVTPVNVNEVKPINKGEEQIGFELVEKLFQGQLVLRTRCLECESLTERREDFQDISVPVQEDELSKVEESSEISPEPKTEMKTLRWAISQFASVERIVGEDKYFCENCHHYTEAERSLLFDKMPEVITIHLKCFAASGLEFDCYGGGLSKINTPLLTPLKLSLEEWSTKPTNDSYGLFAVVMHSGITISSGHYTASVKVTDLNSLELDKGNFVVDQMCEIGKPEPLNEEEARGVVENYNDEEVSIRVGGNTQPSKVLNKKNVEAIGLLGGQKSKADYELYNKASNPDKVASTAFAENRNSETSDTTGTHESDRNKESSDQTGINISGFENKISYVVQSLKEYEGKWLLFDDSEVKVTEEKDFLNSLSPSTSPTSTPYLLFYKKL
Procedure, shortened: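 USP1/UAF1 complex (1nM) preincubated with compound 15 min at room temperature, then Ub-Rho substrate (150nM final) added. Fluorescence read kinetically at 480/540 nm, 6 reads every 60 seconds. Buffer: 50mM HEPES pH 7.8, 0.5mM EDTA, 0.1 mg/ml BSA, 1mM TCEP, 0.01% Tween-20.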

[13] = biological target: Luciferin 4-monooxygenase (Photinus pyralis) (UniProt P08659); test: Biochemical firefly luciferase enzyme assay for NPC (AID 624030);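 also: purified P. pyralis luciferase at 10 nM with luciferin and ATP substrate; 0% = DMSO and -100% = full luciferase inhibition by PTC124 control; nearly all actives have a fitted effect of over 70% in size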; conditions: purified P. pyralis luciferase, luminescence, 5 min; series mostly up to 58.6 µM
Sequence of Luciferin 4-monooxygenase (Photinus pyralis) (P08659 whole entry, looked up): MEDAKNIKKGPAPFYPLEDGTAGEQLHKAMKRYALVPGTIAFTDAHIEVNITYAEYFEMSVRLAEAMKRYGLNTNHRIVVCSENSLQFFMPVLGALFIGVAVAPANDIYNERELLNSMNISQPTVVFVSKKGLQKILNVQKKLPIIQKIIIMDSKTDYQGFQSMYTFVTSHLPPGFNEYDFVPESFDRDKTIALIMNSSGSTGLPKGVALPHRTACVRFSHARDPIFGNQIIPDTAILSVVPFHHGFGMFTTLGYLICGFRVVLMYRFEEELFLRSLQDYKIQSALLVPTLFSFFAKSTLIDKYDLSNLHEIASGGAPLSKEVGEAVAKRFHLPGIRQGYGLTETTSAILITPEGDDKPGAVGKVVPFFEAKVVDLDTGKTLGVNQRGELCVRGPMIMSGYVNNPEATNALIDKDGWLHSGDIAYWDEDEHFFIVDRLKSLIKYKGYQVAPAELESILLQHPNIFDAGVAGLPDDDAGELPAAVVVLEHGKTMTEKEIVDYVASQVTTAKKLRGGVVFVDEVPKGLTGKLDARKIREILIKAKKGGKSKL
Procedure, shortened: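 Direct inhibition of firefly luciferase enzyme (10 nM final, 50 mM Tris Acetate) assessed by luminescence within 5 minutes. Percent activity scaled between DMSO and PTC124 positive control, with concentration-effect curves classified by fit quality and response.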

[14] = S16 Schwann cell viability assay (CellTiter-Glo assay) (AID 624031); conditions: S16 rat Schwann cells viability, 24 h; series mostly up to 57.5 µM;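 also: native untransfected S16 rat Schwann cells; cellular ATP luminescence as a viability measure; plate controls were DMSO-treated cells for no effect and cell-free wells for full effect; nearly all actives have a fitted effect of over 70% in size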
Procedure, shortened: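 Following overnight culture in 10% FBS DMEM, parental S16 rat Schwann cells are dosed for 24 h at 37 °C. Viability is read as CellTiter-Glo luminescence and expressed as % activity relative to DMSO (0%) and no-cell wells.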

[15] = S16 Schwann cell PMP22 intronic element firefly luciferase assay (AID 624032); conditions: S16 rat Schwann cells, PMP22 element FLuc, 24 h; series mostly up to 57.5 µM;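 also: plate controls were DMSO for no effect and PTC124 positive control mean for full effect; nearly all actives have a fitted effect of over 30% in size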
Procedure, shortened: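 Luciferase reporter of PMP22 intronic-element expression in stably transfected S16 rat Schwann cells, read by ONE-Glo luminescence after 24 h compound exposure at 37 C. Activity scaled between DMSO (0%) and positive-control PTC124; concentration-effect curves quality-classified.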

[16] = S16 Schwann cell PMP22 intronic element beta-lactamase assay (AID 624044; calls by dose curve;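 also: 0% = DMSO and -100% = potassium clavulanate positive control; nearly all actives have a fitted effect of over 15% in size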); conditions: S16 rat Schwann cells, PMP22 element beta-lactamase FRET, 24 h; series mostly up to 38.3 µM
Procedure, shortened: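 Beta-lactamase reporter under a PMP22 intronic regulatory element in stable S16 rat Schwann cells; 24 h compound exposure. 460 nm blue signal normalized between DMSO (0%) and potassium clavulanate, with 535 nm FRET tracking viability; curves classed by r2 and response.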

[17] = qHTS profiling for inhibitors of Plasmodium falciparum proliferation (AID 504749);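 also: 0% = DMSO vehicle and full inhibition = artemisinin control; nearly all actives have a fitted effect of over 60% in size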; conditions: P. falciparum in erythrocytes, SYBR Green DNA, 72 h, at 28.7 µM (top of the series)
Procedure, shortened: (§1)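 SYBR Green fluorescence of parasite DNA, read after lysis and overnight dark incubation, measured growth over 72 h in erythrocyte culture at 0.3% parasitemia and 2.5% hematocrit. Data normalised to DMSO and 0.29 uM artemisinin, with plate-drift correction.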

[18] = system: 3D7; test: as above; conditions: P. falciparum in erythrocytes, SYBR Green DNA, 72 h; series mostly up to 28.7 µM
Procedure, shortened: as §1

[19] = system: 7G8; test: as above; conditions: P. falciparum in erythrocytes, SYBR Green DNA, 72 h; series mostly up to 28.7 µM
Procedure, shortened: as §1

[20] = system: AA1029; test: as above; conditions: P. falciparum in erythrocytes, SYBR Green DNA, 72 h; series mostly up to 28.7 µM
Procedure, shortened: as §1

[21] = system: AS120; test: as above; conditions: P. falciparum in erythrocytes, SYBR Green DNA, 72 h; series mostly up to 28.7 µM
Procedure, shortened: as §1

[22] = system: ATS189; test: as above; conditions: P. falciparum in erythrocytes, SYBR Green DNA, 72 h; series mostly up to 28.7 µM
Procedure, shortened: as §1

[23] = system: ATS95; test: as above; conditions: P. falciparum in erythrocytes, SYBR Green DNA, 72 h; series mostly up to 28.7 µM
Procedure, shortened: as §1

[24] = system: C2A; test: as above; conditions: P. falciparum in erythrocytes, SYBR Green DNA, 72 h; series mostly up to 28.7 µM
Procedure, shortened: as §1

[25] = system: CP185; test: as above; conditions: P. falciparum in erythrocytes, SYBR Green DNA, 72 h; series mostly up to 28.7 µM
Procedure, shortened: as §1

[26] = system: CP191; test: as above; conditions: P. falciparum in erythrocytes, SYBR Green DNA, 72 h; series mostly up to 28.7 µM
Procedure, shortened: as §1

[27] = system: CP192; test: as above; conditions: P. falciparum in erythrocytes, SYBR Green DNA, 72 h; series mostly up to 28.7 µM
Procedure, shortened: as §1

[28] = system: CP194; test: as above; conditions: P. falciparum in erythrocytes, SYBR Green DNA, 72 h; series mostly up to 28.7 µM
Procedure, shortened: as §1

[29] = system: CP201; test: as above; conditions: P. falciparum in erythrocytes, SYBR Green DNA, 72 h; series mostly up to 28.7 µM
Procedure, shortened: as §1

[30] = system: CP203; test: as above; conditions: P. falciparum in erythrocytes, SYBR Green DNA, 72 h; series mostly up to 28.7 µM
Procedure, shortened: as §1

[31] = system: CP211; test: as above; conditions: P. falciparum in erythrocytes, SYBR Green DNA, 72 h; series mostly up to 28.7 µM
Procedure, shortened: as §1

[32] = system: CP215; test: as above; conditions: P. falciparum in erythrocytes, SYBR Green DNA, 72 h; series mostly up to 28.7 µM
Procedure, shortened: as §1

[33] = system: CP217; test: as above; conditions: P. falciparum in erythrocytes, SYBR Green DNA, 72 h; series mostly up to 28.7 µM
Procedure, shortened: as §1

[34] = system: CP237; test: as above; conditions: P. falciparum in erythrocytes, SYBR Green DNA, 72 h; series mostly up to 28.7 µM
Procedure, shortened: as §1

[35] = system: CP238; test: as above; conditions: P. falciparum in erythrocytes, SYBR Green DNA, 72 h; series mostly up to 28.7 µM
Procedure, shortened: as §1

[36] = system: CP247; test: as above; conditions: P. falciparum in erythrocytes, SYBR Green DNA, 72 h; series mostly up to 28.7 µM
Procedure, shortened: as §1

[37] = system: CP250; test: as above; conditions: P. falciparum in erythrocytes, SYBR Green DNA, 72 h; series mostly up to 28.7 µM
Procedure, shortened: as §1

C[N+]1([O-])[C@H]2CC[C@H]1CC(OC(=O)[C@@H](CO)c1ccccc1)C2 (stereo partly drawn)
active: activity change, negative = inhibition [4] -79.7%
inactive: Potency [1] > 11.4 µM | activity change, negative = inhibition [2] -0.292% | activity change, negative = inhibition [3] 0.8% [at 2.29 µM] | activity, negative = inhibition [5] -0.881% | Potency [6] > 46 µM | Potency [7] > 9.22 µM | activity change, negative = inhibition [8] 1.19% [at 11.4 µM] | outcome [9] | Potency [10] | outcome [11] | Potency [12] | outcome [13] | outcome [14] | outcome [15] | outcome [16] | activity, negative = inhibition ([17]; parasite line A) 6.57% | activity, negative = inhibition ([17]; parasite line B) -2.12% | Potency [18] | Potency [19] | Potency [20] | Potency [21] | Potency [22] | Potency [23] | Potency [24] | Potency [25] | Potency [26] | Potency [27] | Potency [28] | Potency [29] | Potency [30] | Potency [31] | Potency [32] | Potency [33] | Potency [34] | Potency [35] | Potency [36] | Potency [37]
